# Results published in the supplement of paper PMC8728848.
# The entries come from a sample that favours the strongest signals as a whole.
# B1: Flo11 (Saccharomyces cerevisiae), Q1H8S8 (protein)
# chain: MGSSHHHHHHSSGLVPRGSHMFPTALVPRGSSEGTSCNSIVNGCPNLDFNWHMDQQNIMQYTLDVTSVSWVQDNTYQITIHVKGKENIDLKYLWSLKIIGVTGPKGTVQLYGYNENTYLIDNPTDFTATFEVYATQDVNSCQVWMPNFQIQFEYLQGSAAQYASSWQWGTTSFDLSTGCNNYDNQGHSQTDFPGFYWNIDCDNNCGGTKSS
# Tests used:
# Assay in all cases: glycan array binding signal (z-score within array); higher = stronger binding
# Conditions in all cases: glycan notation: IUPAC condensed, linker removed
# [1] = target: Fuc(a1-2)Gal(b1-4)GlcNAc(b1-3)Gal(b1-4)GlcNAc
# Outline: (§1)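 Columns mapping to the same glycan were averaged after glycan names were converted to IUPAC-condensed notation. The data come from 3228 arrays in the Consortium for Functional Glycomics database, limited to those with an available protein sequence. Binding is reported as a within-array Z-score averaged across arrays of one protein sequence and across linkers.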
# [2] = target: Fuc(a1-3)[Gal3S(b1-4)]GlcNAc6S
# Outline: as §1
# [3] = target: Fuc(a1-3)[Neu5Ac(a2-3)]Gal(b1-4)GlcNAc(b1-3)GalNAc
# Outline: as §1
# [4] = target: Gal(b1-3)GalNAc(b1-4)[Neu5Ac(a2-3)]Gal(b1-4)Glc
# Outline: as §1
# [5] = target: Gal(b1-3)[Fuc(a1-4)]GlcNAc(b1-3)Gal(b1-4)[Fuc(a1-3)]GlcNAc
# Outline: as §1
# Gal(b1-4)Glc6S = target: Gal(b1-4)Glc6S
# Outline: as §1
# [6] = target: Gal(b1-4)GlcNAc(b1-2)Man(a1-6)Man(b1-4)GlcNAc(b1-4)GlcNAc
# Outline: as §1
# [7] = target: Gal(b1-4)GlcNAc(b1-2)Man(a1-6)[Man(a1-3)]Man(b1-4)GlcNAc(b1-4)GlcNAc
# Outline: as §1
# [8] = target: Gal(b1-4)GlcNAc(b1-6)[Gal(b1-3)]GalNAc
# Outline: as §1
# [9] = target: Gal3S(b1-3)[Fuc(a1-4)]GlcNAc
# Outline: as §1
# GalNAc(b1-3)Gal = target: GalNAc(b1-3)Gal
# Outline: as §1
# [10] = target: GalNAc(b1-3)Gal(a1-4)Gal(b1-4)GlcNAc
# Outline: as §1
# [11] = target: GlcNAc(a1-4)Gal(b1-4)GlcNAc(b1-3)Gal(b1-4)[Fuc(a1-3)]GlcNAc(b1-3)Gal(b1-4)[Fuc(a1-3)]GlcNAc
# Outline: as §1
# [12] = target: GlcNAc(b1-2)Man(a1-3)[GlcNAc(b1-2)Man(a1-6)]Man(b1-4)GlcNAc(b1-4)GlcNAc
# Outline: as §1
# GlcNAc(b1-3)Gal(b1-4)Glc = target: GlcNAc(b1-3)Gal(b1-4)Glc
# Outline: as §1
# Kdn(a2-3)Gal(b1-4)GlcNAc = target: Kdn(a2-3)Gal(b1-4)GlcNAc
# Outline: as §1
# [13] = target: Man(a1-2)Man(a1-2)Man(a1-3)Man
# Outline: as §1
# Man(a1-3)[Man(a1-6)]Man = target: Man(a1-3)[Man(a1-6)]Man
# Outline: as §1
# [14] = target: Neu5Ac(a2-3)Gal(b1-3)GalNAc(b1-3)Gal(a1-4)Gal(b1-4)Glc
# Outline: as §1
# [15] = target: Neu5Ac(a2-3)Gal(b1-3)[Neu5Ac(a2-3)Gal(b1-4)]GlcNAc
# Outline: as §1
# Neu5Ac(a2-6)Gal(b1-4)Glc = target: Neu5Ac(a2-6)Gal(b1-4)Glc
# Outline: as §1
# [16] = target: Neu5Ac(a2-8)Neu5Ac(a2-3)[GalNAc(b1-4)]Gal(b1-4)Glc
# Outline: as §1
# [17] = target: Neu5Ac9Ac(a2-3)Gal(b1-3)GlcNAc
# Outline: as §1
# [18] = target: Neu5Ac9Ac(a2-6)Gal(b1-4)GlcNAc
# Outline: as §1
# [19] = target: Neu5Gc(a2-3)Gal(b1-4)[Fuc(a1-3)]GlcNAc
# Outline: as §1
binder,measurement,setting,value
B1,glycan array binding signal (z-score),[1],-0.01
same,glycan array binding signal (z-score),[2],1.26
same,glycan array binding signal (z-score),[3],3.1
same,glycan array binding signal (z-score),[4],2.88
same,glycan array binding signal (z-score),[5],-0.502
same,glycan array binding signal (z-score),Gal(b1-4)Glc6S,-0.505
same,glycan array binding signal (z-score),[6],-0.507
same,glycan array binding signal (z-score),[7],-0.506
same,glycan array binding signal (z-score),[8],-0.482
same,glycan array binding signal (z-score),[9],-0.502
same,glycan array binding signal (z-score),GalNAc(b1-3)Gal,3.63
same,glycan array binding signal (z-score),[10],4.27
same,glycan array binding signal (z-score),[11],0.071
same,glycan array binding signal (z-score),[12],-0.505
same,glycan array binding signal (z-score),GlcNAc(b1-3)Gal(b1-4)Glc,1.26
same,glycan array binding signal (z-score),Kdn(a2-3)Gal(b1-4)GlcNAc,-0.496
same,glycan array binding signal (z-score),[13],-0.505
same,glycan array binding signal (z-score),Man(a1-3)[Man(a1-6)]Man,-0.502
same,glycan array binding signal (z-score),[14],3.08
same,glycan array binding signal (z-score),[15],-0.511
same,glycan array binding signal (z-score),Neu5Ac(a2-6)Gal(b1-4)Glc,-0.507
same,glycan array binding signal (z-score),[16],3.67
same,glycan array binding signal (z-score),[17],-0.505
same,glycan array binding signal (z-score),[18],-0.494
same,glycan array binding signal (z-score),[19],3.45
